Among the data in PubChem BioAssay (NCI) are growth values, retold here.

Structures are written as SMILES. Compounds without any hit were thinned out: in the full panel of roughly 83,000, 20% have a hit.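 A percent growth of 40 corresponds to 60% growth inhibition; 0 means no net growth; -100 means all cells died. Active threshold: below 10.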 Values without a mark were called inactive. Calls of active or inactive are those of the source.

Holding throughout (assay): NCI-60 one-dose screen, 48 h (100 = growth as untreated, 0 = no growth, -100 = all killed)
The test system of assay [1] is HCT-15 colon. To be noted: 10 µM.
Assay [2] relates to HT29 colon. To be noted: 10 µM.
The test system of assay [3] is SNB-75 CNS. To be noted: 10 µM.
For assay [4], the system named is U251 CNS. To be noted: 10 µM.
In assay [5] the test system is PC-3 prostate. Particulars: 10 µM.
In assay [6] the test system is SK-MEL-5 melanoma. To be noted: 10 µM.
Assay [7] has as its system UACC-62 melanoma. Particulars: 10 µM unless noted.
Assay [8] has as its system LOX IMVI melanoma. To be noted: 10 µM.
The subject of assay [9] is SK-MEL-28 melanoma. To be noted: 10 µM.
For assay [10], the system named is SK-MEL-2 melanoma. Particulars: 10 µM.
The subject of assay [11] is EKVX NSCLC. To be noted: 10 µM.
Assay [12] has as its system SN12C renal. Particulars: 10 µM.
Assay [13] has as its system TK-10 renal. To be noted: 10 µM unless noted.
Assay [14] concerns ACHN renal. To be noted: 10 µM.
For assay [15], the system named is CAKI-1 renal. Particulars: 10 µM.
Assay [16] relates to A498 renal. To be noted: 10 µM.
Assay [17] deals with CCRF-CEM leukemia. Particulars: 10 µM.
Assay [18] relates to MOLT-4 leukemia. Particulars: 10 µM.
Assay [19] relates to UO-31 renal. Particulars: 10 µM.

Turning to `CCCCNC(=O)C(=O)NCCCC`, the growth in [1] is 105%; in assay [2] it was 120%; in assay [3], 116%; in [4] it was 114%; in [5] it was 105%; in [6], 100%. Also, the growth was 92.6% in assay [7]; 102% in assay [8]; 112% in assay [9]; 123% in assay [10]; 95.5% in assay [11]; 98.8% in assay [12]. Besides, the growth in [13] was 96.4%; in assay [14], 110%; in assay [15] it was 91.8%; in assay [16], 114%; in [17], 101%; in assay [18], 129%.

For `CS(=O)CC1=NC(=N)N=C1CS(C)=O` (stereo not given), the growth was 102% in assay [1]; 109% in [2]; 97.7% in assay [3]; 98.1% in assay [4]; 98.7% in assay [5]; 99.3% in assay [6]. The growth was 98.4% in [7]; 96.7% in assay [8]; 108% in [9]; 115% in assay [10]; 98.7% in assay [11]; 101% in assay [12]. The growth was 101% in assay [13]; 107% in assay [14]; 92.9% in [15]; 104% in [16]; 108% in [17]; 107% in [18].

With `CC(=O)CC(=O)N(C)C`, the growth in [1] is 95.1%; in [2], 97.8%; in assay [3], 80.1%; in assay [4], 100%; in [5] it was 92.8%; in assay [6], 93.7%. For the same molecule, the growth is 88.8% in assay [7]; 94.1% in assay [8]; 105% in assay [9]; 106% in assay [10]; 93.5% in assay [11]; 97% in assay [12]. Also, the growth is 98.4% in assay [13]; 103% in [14]; 88.3% in assay [15]; 102% in assay [16]; 73.7% in assay [17]; 120% in assay [18].

For `CN(C)Cc1cc(C(C)(C)CC(C)(C)C)ccc1O`, the growth is 79.4% in assay [1]; 99.9% in assay [2]; 79.9% in [3]; 90.8% in [4]; 84.1% in assay [5]; 100% in assay [6]. Moreover, the growth in assay [7] is 99.5%; in assay [8] it was 94.9%; in assay [9] it was 109%; in assay [10], 71.1%; in assay [11], 98.4%; in [19], 76.2%. The growth was 99.8% in assay [13]; 82.4% in [14]; 90.7% in [15]; 116% in assay [16]; 99.6% in [17]; 86.4% in assay [18].

As to `CCCCCCCCCCCCCC(=O)Oc1ccc[nH]c1=O`, the growth in [1] was 85.8%; in [2], 91.9%; in assay [3] it was 110%; in [4], 96.3%; in assay [5] it was 86.9%; in assay [6] it was 97.1%. Also, the growth is 88.7% in [7]; 44.1% in assay [8]; 109% in assay [9]; 115% in assay [10]; 83.4% in assay [11]; 98.1% in assay [12]. The growth in assay [13] is 84.2%; in [14], 110%; in assay [15], 84.5%; in [16] it was 94.5%; in [17], 75.5%; in [18], 98.6%.

For the molecule `COc1ccccc1NC(=O)C1=C(C)NC(C)=C(C(=O)Nc2ccccc2OC)C1c1cccc([N+](=O)[O-])c1`, the growth is 64.4% in assay [1]; 75.8% in [2]; 74.2% in assay [3]; 76% in assay [4]; 41.6% in assay [5]; 61.5% in assay [6]. In addition, the growth in assay [7] was 54.5%; in assay [8] it was 69.1%; in [9], 82.2%; in assay [10], 79.6%; in assay [11], 44.1%; in [12], 68.4%. The growth was 97.4% in [13]; 54.6% in [14]; 50.1% in assay [15]; 128% in [16]; 64.5% in assay [17]; 37.4% in assay [18].

Turning to `CSc1[nH]c(=O)ncc1F`, the growth in assay [1] was 100%; in [2] it was 112%; in assay [3], 102%; in assay [4], 100%; in assay [6], 101%; in [7] it was 92.8%. For the same molecule, the growth in assay [8] was 95.8%; in assay [9] it was 111%; in [10], 117%; in assay [11], 101%; in [12], 101%; in [13] it was 109%. Also, the growth in assay [14] was 95%; in assay [15], 91.5%; in assay [16], 101%; in [17], 91.2%; in [18], 117%.

For the molecule `OC1OC(COC(c2ccccc2)(c2ccccc2)c2ccccc2)C(O)C(O)C1O` (stereo not given), the growth is 98.6% in assay [1]; 110% in [2]; 72% in assay [3]; 91% in assay [4]; 100% in [6]; 85.5% in assay [7]. The growth in assay [8] is 93.6%; in assay [9], 91.4%; in [10], 91.5%; in [12], 74%; in [19] it was 76.7%; in assay [14] it was 96.9%. Also, the growth was 96.5% in assay [15], 93.7% in assay [16] and 87.6% in assay [18].

For `Cc1ccc(C)n1-c1ccsc1C(=O)NNC(=O)C(Cl)Cl`, the growth is 103% in assay [1]; 106% in assay [2]; 104% in [3]; 107% in assay [4]; 88.5% in assay [5]; 94.8% in assay [6]. In addition, the growth in [7] is 93.4%; in assay [8], 81.7%; in [9], 112%; in assay [10], 106%; in assay [11], 92.5%; in [12] it was 98.6%. Moreover, the growth is 112% in assay [13]; 104% in assay [14]; 93.3% in assay [15]; 101% in assay [16]; 85.3% in [17]; 118% in assay [18].

With `O=C(Cc1nc2ccc([N+](=O)[O-])cc2nc1CC(=O)c1cccnc1)c1cccnc1`, the growth was 58.3% in [1]; 95.8% in assay [2]; 4% (active) in [3]; 37.7% in assay [4]; 96.7% in assay [5]; 74.5% in assay [6]. The growth in assay [7] is 69.4%; in [8], 49.4%; in assay [9], 80.6%; in [10], 113%; in [11] it was 63.2%; in assay [12], 56.2%. Also, the growth in assay [13] was 75.5%; in assay [14], 54.1%; in assay [15], 81.5%; in [16], 86.9%; in [17] it was 48.7%; in assay [18], 80.8%.

For `CC1(C)S(=O)(=O)OCCOS1(=O)=O`, the growth in assay [1] is 101%; in assay [2], 105%; in assay [3], 98.7%; in assay [4], 95%; in [5], 100%; in assay [6], 93.6%. Also, the growth in assay [7] was 92.3%; in [8] it was 95.2%; in assay [9] it was 112%; in assay [10], 115%; in assay [11], 94.8%; in [12], 101%. The growth in [13] was 93.2%; in assay [14] it was 106%; in assay [15], 93.9%; in [16], 101%; in [17], 78.8%; in assay [18] it was 102%.

With `COc1ccc(-c2cc(-c3cc(-c4ccc(OC)cc4)nc(N)n3)nc(N)n2)cc1`, the growth in [1] was 103%; in assay [2], 105%; in [3], 91.4%; in assay [4], 101%; in [5] it was 96.5%; in assay [6] it was 97.1%. The growth was 91.4% in [7]; 95% in assay [8]; 103% in assay [9]; 115% in assay [10]; 92.1% in assay [11]; 93.8% in assay [12]. In addition, the growth is 102% in [13]; 97.6% in [14]; 91.9% in [15]; 94.1% in [16]; 76.7% in [17]; 112% in [18].

With `O=[N+]([O-])c1ccc(-c2noc(-c3cccs3)n2)cc1`, the growth in assay [1] was 84%; in assay [2], 92.5%; in assay [3], 83.2%; in [4] it was 86.5%; in assay [5], 90.3%; in assay [6] it was 83.5%. Besides, the growth in assay [7] was 76.6%; in assay [8] it was 86%; in assay [9] it was 99.5%; in [10], 106%; in [11], 66.1%; in assay [12] it was 83.5%. Further, the growth in [13] was 101%; in assay [14] it was 60.2%; in [15], 77.8%; in assay [16], 88.6%; in assay [17] it was 93.6%; in assay [18], 81.5%.

Regarding `c1c(-c2cc(C3CC3)[nH]n2)n[nH]c1C1CC1`, the growth is 103% in [1]; 98.7% in assay [2]; 112% in assay [3]; 95.2% in assay [4]; 98.1% in assay [5]; 82.1% in [6]. In addition, the growth in [7] is 87.2%; in assay [8] it was 77.8%; in assay [9], 100%; in [10] it was 104%; in assay [11] it was 76.6%; in [12], 102%. The growth is 106% in assay [13]; 99.3% in assay [14]; 97.6% in [15]; 97.6% in assay [16]; 67% in assay [17]; 95.2% in [18].

On to `c1ccc(/C(=N\N=C(/c2ccccc2)c2cccs2)c2cccs2)cc1`, for which the growth in assay [1] was 92.4%; in assay [2], 95.4%; in assay [3], 89%; in [4], 103%; in [5], 99.8%; in assay [6], 101%. The growth was 88.4% in [8]; 108% in assay [9]; 89.1% in assay [10]; 98% in assay [11]; 71.2% in assay [19]; 104% in assay [13]. Besides, the growth was 89.8% in assay [14], 89.9% in [15], 102% in assay [16] and 91.9% in [18].

For `Nc1nc2c(c(-c3nc(N)nc4c3CCc3ccccc3-4)n1)CCc1ccccc1-2`, the growth in [1] is 104%; in assay [2], 112%; in assay [3] it was 98.8%; in assay [4], 114%; in [5], 86.9%; in assay [6], 99.3%. The growth in assay [7] is 94.6%; in assay [8] it was 98.3%; in assay [9], 115%; in [10] it was 134%; in assay [11] it was 89.9%; in assay [12] it was 102%. The growth in assay [13] was 131%; in assay [14], 95.1%; in assay [15], 76.9%; in assay [16] it was 125%; in assay [17], 107%; in assay [18], 115%.

As for `CCOC(=O)c1cc(/C=C/c2ccc(Cl)cc2Cl)on1`, the growth in [1] was -66.1% (active); in [2], 1.53% (active); in assay [3] it was 58.9%; in assay [4], 6.71% (active); in assay [5], 44%; in assay [6], 92.3%. For the same molecule, the growth in assay [7] was 48.7%; in assay [8], -90.1% (active); in [9], 86.1%; in [10], 109%; in [11], 45.2%; in assay [12], 70.8%. The growth in assay [13] was 155%; in assay [14] it was 2.04% (active); in assay [15], 42.9%; in assay [16], 133%; in assay [17], 19%; in [18], 32.5%.
